Data taken from PubChem BioAssay AID488848 (Broad Institute, 2010).
Results with a measured potency or affinity are listed apart. The source made the active and inactive calls.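 The calls were made as follows: active = compounds lowering caspase signal with half-maximal concentration at most ten times their top tested dose; inconclusive = flat curve with 30 to 70% inhibition, or poor fit; inactive = the rest.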

Experiment: caspase-3/7 inhibition in cytokine-treated INS-1E, dose response, beta-cell apoptosis inhibitor project, cell-based, caspase luminescence, dry powder (AID 488848)
Details: INS-1E cytokine-induced caspase-3/7 luminescence, 48 h; series mostly up to 19.5 µM

outcome, inactive:
COc1ccc(S(=O)(=O)N(C)C[C@@H]2Oc3c(NC(=O)NC4CCCc5ccccc54)cccc3C(=O)N([C@@H](C)CO)C[C@H]2C)cc1 (stereo not given in full)
COc1ccc(S(=O)(=O)N(C)C[C@@H]2Oc3c(NC(=O)Nc4cccc(C(F)(F)F)c4)cccc3C(=O)N([C@@H](C)CO)C[C@H]2C)cc1
COc1ccc(S(=O)(=O)N(C)C[C@@H]2Oc3c(NC(=O)Nc4cc(F)cc5c4OCOC5)cccc3C(=O)N([C@@H](C)CO)C[C@H]2C)cc1
C[C@@H]1CN([C@@H](C)CO)C(=O)c2cccc(NC(=O)Nc3cccc4ccccc34)c2O[C@H]1CN(C)S(=O)(=O)c1cccc(F)c1
C[C@@H]1CN([C@@H](C)CO)C(=O)c2cccc(NC(=O)Nc3cccc4ccccc34)c2O[C@H]1CN(C)S(=O)(=O)c1ccccc1F
COc1ccc(S(=O)(=O)N(C)C[C@@H]2Oc3c(NC(=O)Nc4ccc5c(c4)OCCO5)cccc3C(=O)N([C@@H](C)CO)C[C@H]2C)cc1
C[C@@H]1CN([C@@H](C)CO)C(=O)c2cccc(NC(=O)Nc3cccc4ccccc34)c2O[C@H]1CN(C)S(=O)(=O)c1ccc(F)cc1
Cc1ccc(S(=O)(=O)N(C)C[C@@H]2Oc3c(NC(=O)Nc4ccc(F)cc4)cccc3C(=O)N([C@H](C)CO)C[C@H]2C)cc1
C[C@@H]1CN([C@@H](C)CO)C(=O)c2cccc(NC(=O)Nc3cccc4ccccc34)c2O[C@H]1CN(C)S(=O)(=O)c1ccc2c(c1)CCC(=O)N2
C[C@@H]1CN([C@@H](C)CO)C(=O)c2cccc(NC(=O)Nc3cccc4ccccc34)c2O[C@H]1CN(C)S(=O)(=O)c1ccc(-c2ccccc2)cc1
C[C@@H]1CN([C@@H](C)CO)C(=O)c2cccc(NC(=O)Nc3cccc4ccccc34)c2O[C@H]1CN(C)S(=O)(=O)c1ccc(Oc2ccccc2)cc1
COc1ccc(S(=O)(=O)N(C)C[C@@H]2Oc3c(NC(=O)Nc4cccc5c4CC(C)(C)O5)cccc3C(=O)N([C@@H](C)CO)C[C@H]2C)cc1
COc1ccc(S(=O)(=O)N(C)C[C@@H]2Oc3c(NC(=O)Nc4ccc5occc5c4)cccc3C(=O)N([C@@H](C)CO)C[C@H]2C)cc1
COc1ccc(S(=O)(=O)N(C)C[C@@H]2Oc3c(NC(=O)Nc4cccc5c4NSN5)cccc3C(=O)N([C@@H](C)CO)C[C@H]2C)cc1
COc1ccc(S(=O)(=O)N(C)C[C@@H]2Oc3ccc(NC(=O)Nc4cccc5ccccc45)cc3C(=O)N([C@@H](C)CO)C[C@H]2C)cc1
COc1ccc(S(=O)(=O)N(C)C[C@@H]2Oc3c(NC(=O)Nc4cccc5ccccc45)cccc3C(=O)N([C@@H](C)CO)C[C@H]2C)cc1Cl
C[C@@H]1CN([C@@H](C)CO)C(=O)c2cccc(NC(=O)Nc3ccc(F)cc3)c2O[C@H]1CN(C)S(=O)(=O)c1ccc(Cl)cc1
C[C@@H]1CN([C@@H](C)CO)C(=O)c2cccc(NC(=O)Nc3cccc4ccccc34)c2O[C@H]1CN(C)S(=O)(=O)Cc1ccc(F)cc1
COc1ccc(S(=O)(=O)N(C)C[C@@H]2Oc3c(NC(=O)Nc4ccccc4-c4ccccc4)cccc3C(=O)N([C@@H](C)CO)C[C@H]2C)cc1
COc1ccc(S(=O)(=O)N(C)C[C@@H]2Oc3c(NC(=O)Nc4cc(F)ccc4F)cccc3C(=O)N([C@@H](C)CO)C[C@H]2C)cc1
COc1ccc(S(=O)(=O)N(C)C[C@@H]2Oc3c(NC(=O)Nc4cccc5ccccc45)cccc3C(=O)N([C@@H](C)CO)C[C@H]2C)cc1F
C[C@@H]1CN([C@@H](C)CO)C(=O)c2cccc(NC(=O)Nc3cccc4ccccc34)c2O[C@H]1CN(C)S(=O)(=O)c1ccc(Cl)cc1
COc1cccc(S(=O)(=O)N(C)C[C@@H]2Oc3c(NC(=O)Nc4cccc5ccccc45)cccc3C(=O)N([C@@H](C)CO)C[C@H]2C)c1
COc1ccc(S(=O)(=O)N(C)C[C@@H]2Oc3c(NC(=O)Nc4cccc5ccccc45)cccc3C(=O)N([C@@H](C)CO)C[C@H]2C)c(OC)c1
COc1ccccc1S(=O)(=O)N(C)C[C@@H]1Oc2c(NC(=O)Nc3cccc4ccccc34)cccc2C(=O)N([C@@H](C)CO)C[C@H]1C
